High-throughput results deposited in PubChem by several laboratories.
Exocytosis inh = lytic granule exocytosis inhibition; TALL-104 LAMP-1 surface exposure, flow cytometry; cells stimulated with thapsigargin and PMA; inhibition, % at 10 µM; 360,000 tested, 0.66% active; AID 651702;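 active means inhibition above about 55%, limit read from the data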
PG9 Ab binder = small molecules binding HIV-1 gp120 antibody PG9 | TR-FRET gp120-PG9 antibody binding | inhibition, % at 6.7 µM | 360,000 tested, 0.43% active; in the data active means inhibition above about 8.5%
rCAG binder = binds r(CAG) RNA repeats | r(CAG) RNA repeat, TO-PRO-1 dye displacement fluorescence | inhibition, % at 3 µM | 370,000 tested, 1.3% active | AID 651821;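 active means inhibition above the plate cutoff, the mean of all test compounds on that plate plus 3 SD, cut at about 35% in these data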;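 further: 0% = DMSO alone and 100% = 100 µM mitoxantrone as full dye displacement; higher means more dye released from RNA so lower well fluorescence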
ABCB6 inh 2 = inhibitors of human ABC transporter ABCB6 | Q9NP58 | K562-ABCB6 porphyrin accumulation, flow cytometry, 1 h; hits give low values | fluorescence ratio to DMSO, % at 10 µM | 360,000 tested, 0.19% active;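 active means fluorescence ratio to DMSO below 75%, the collection mean minus 3 SD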;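 further: signal is porphyrin accumulated inside mitochondria; 100% equals median channel fluorescence of DMSO control wells; lower ratio means ABCB6 inhibition with less porphyrin fluorescence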
Target sequence (Q9NP58 whole entry, looked up): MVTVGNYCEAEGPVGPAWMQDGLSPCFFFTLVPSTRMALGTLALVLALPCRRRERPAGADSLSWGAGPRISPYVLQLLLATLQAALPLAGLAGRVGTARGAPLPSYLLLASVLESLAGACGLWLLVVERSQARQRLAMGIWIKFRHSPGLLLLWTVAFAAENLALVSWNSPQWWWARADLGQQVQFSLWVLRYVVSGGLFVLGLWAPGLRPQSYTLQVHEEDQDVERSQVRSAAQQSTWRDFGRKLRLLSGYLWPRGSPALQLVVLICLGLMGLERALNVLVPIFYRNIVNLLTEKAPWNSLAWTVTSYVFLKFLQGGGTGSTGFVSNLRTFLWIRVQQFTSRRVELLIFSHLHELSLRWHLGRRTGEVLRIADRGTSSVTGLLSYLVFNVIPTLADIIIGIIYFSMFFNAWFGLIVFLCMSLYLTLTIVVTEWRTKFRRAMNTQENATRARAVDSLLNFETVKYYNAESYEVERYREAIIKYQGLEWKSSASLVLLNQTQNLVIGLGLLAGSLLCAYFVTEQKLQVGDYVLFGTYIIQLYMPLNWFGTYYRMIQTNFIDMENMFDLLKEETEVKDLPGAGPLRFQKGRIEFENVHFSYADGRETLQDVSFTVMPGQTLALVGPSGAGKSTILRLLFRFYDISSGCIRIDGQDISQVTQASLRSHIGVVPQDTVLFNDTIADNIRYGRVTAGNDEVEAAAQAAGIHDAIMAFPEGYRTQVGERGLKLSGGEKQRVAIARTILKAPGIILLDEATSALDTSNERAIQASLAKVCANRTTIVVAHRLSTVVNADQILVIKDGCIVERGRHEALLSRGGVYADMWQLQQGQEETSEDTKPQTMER
An asterisk follows results filed as active; i = inactive; · = no result given. A selection: hits, their analogues and other compounds. The true share with any hit is near 2.5%.

SMILES	Exocytosis inh	PG9 Ab binder	rCAG binder	ABCB6 inh 2
O=C(NCc1ccccc1)[C@H]1CCCN1C(=O)[C@H]1CCCN1C(=O)c1ccc(F)c(F)c1	·	-2	-1	·
Cc1ccc(NC(=S)/C(C#N)=C2/Nc3ccccc3S2)cc1	4	-1	92*	98
O=C(CNC(=O)Cc1ccccc1)N=Nc1c(O)[nH]c2ccccc12	-9	-6	11	93
O=C(NCc1ccco1)c1ccc(COCC(F)(F)C(F)F)cc1	1	-2	41*	94
Cn1c(=O)c([N+](=O)[O-])c(Cl)c2ccccc21	71*	1	1	105
CN(C)c1nc(=NCc2ccco2)ss1	76*	·	·	101
O=C(NC(=S)Nc1ccc(Cl)cn1)c1cc([N+](=O)[O-])ccc1N1CCOCC1	7	0	-1	91
Cc1ccc(S(=O)(=O)/N=C(\Sc2ccccc2)c2ccccc2)cc1	65*	2	0	103
S=c1[nH]nc(-c2cccc(Cl)c2)n1/N=C/c1ccc(-c2ccccc2Br)o1	-2	1	3	99
COC(=O)c1ccc(N2C(=O)CC(N3CCN(c4ccccc4)CC3)C2=O)cc1 (configuration not stated)	-2	1	2	95
O=C(CSc1nc(-c2ccc(F)cc2)nc2c1Cc1ccccc1O2)Nc1cccc(C(=O)O)c1	6	0	22	94
CCOC(=O)c1ccc(N2C(=O)C(CC(N)=O)N(CCc3ccc(OC)c(OC)c3)C2=S)cc1 (configuration not stated)	-1	1	-2	96
CCSC1(SCC)N=C(N)C2(C#N)C(c3ccc(F)cc3)C12C#N (configuration not stated)	69*	4	1	89
O=C1c2cccc3cccc(c23)C(=O)N1OS(=O)(=O)c1ccc(Br)cc1	2	-2	5	99
CC1(C)Cc2c(ccc3ccccc23)/C(=C/C(=O)N2CCCCC2)N1	13	1	1	94
Cc1ccc(NC(=O)CCCN2C(=O)/C(=C/C=C/c3ccccc3)SC2=S)cc1	2	-3	9	144
CC1CN(C(=O)c2cccc(Oc3ccccc3)c2)CC(C)O1 (configuration not stated)	5	1	-8	90
O=C(Nc1cc([N+](=O)[O-])ccc1N1CCCC1)c1ccco1	-1	-2	-2	94
CN1OC[C@@H]2CN3C(=Nc4cc(C(F)(F)F)cc(C(F)(F)F)c4)Sc4ccccc4[C@@H]3C[C@@H]21	·	-1	2	·
COc1ccc(/C=N/NC(=O)c2[nH]c3ccc(Br)cc3c2-c2ccccc2)cc1	1	-1	6	101
O=C(Nc1nnc(CSCc2ccccc2F)s1)c1cccc([N+](=O)[O-])c1	-3	0	46*	100
CC1=NN(c2ccccc2)C(=O)/C1=C/c1c(O)n(-c2ccc(F)cc2)[nH]c1=O	2	-3	91*	97
CCOC(=O)[C@]12CCCCC/C=C\1N(Cc1ccc(OC)cc1)C(=O)[C@H]2CC(=O)NCCCCc1ccccc1	·	·	3	·
O=C(Cn1ncc2c3ccccc3n(Cc3ccccc3)c2c1=O)NCCCN1CCCC1=O	2	0	-2	101
Cc1nc2ccc(NC(=O)c3ccc(Cl)c([N+](=O)[O-])c3)cc2s1	2	-1	1	96
SMILES	Exocytosis inh	PG9 Ab binder	rCAG binder	ABCB6 inh 2
Cc1ccccc1NC(=O)NCc1ccccn1	1	0	-5	98
COc1ccc(/C=C/c2nc(-c3ccccc3O)n[nH]2)cc1OC	65*	-1	48*	94
CN(C(=O)c1ccccc1NC(=O)C(F)(F)F)c1ccccc1	2	-4	1	60*
COc1ccc(Cl)cc1-n1c(=S)sc2c(=O)[nH]c(SCC(=O)C(C)(C)C)nc21	3	-1	84*	98
C=CCn1c(SCC(=O)NCC2CCCO2)nnc1-c1ccccc1 (configuration not stated)	12	-3	2	105
COc1ccc(/C=C2\CN(Cc3ccccc3)C/C(=C\c3ccc(OC)c(O)c3)C2=O)cc1O	67*	-2	14	95
CC(C)c1ccccc1NC(=S)NC(C)c1ccccc1 (configuration not stated)	2	1	-5	103
COc1ccccc1NC(=O)c1ccc2[nH]c(C)c(C)c2c1	-11	-1	12	95
Cc1cccc(OCCCC(=O)Nc2ccc(S(=O)(=O)Nc3onc(C)c3C)cc2)c1	1	0	48*	103
Cc1ccc(-c2ccc(/C=C3\SC(N4CCOCC4)=NC3=O)o2)cc1	60*	-4	12	110
O/N=C(\c1ccccc1)C(O)c1ccccc1 (configuration not stated)	1	0	1	93
COc1ccc(Br)cc1/C=N/n1c(-c2ccccc2)n[nH]c1=S	-2	1	5	94
Cc1cccnc1NC(=O)CNC(=O)c1sc2ccccc2c1Cl	21	1	2	97
Cc1nn(-c2ccc(Cl)cc2)c(Cl)c1/C=N/NC(=O)c1ccc(NS(=O)(=O)c2cccs2)cc1	0	-2	62*	97
COc1ccc(CCN2C(=O)c3[nH]nc(-c4ccccc4O)c3C2c2cccc(Cl)c2)cc1 (configuration not stated)	62*	1	20	107
CC(C)c1ccc(S(=O)(=O)/N=C2\C=C(NS(=O)(=O)c3ccccc3)C(=O)c3ccccc32)cc1	15	-2	68*	99
O=C(CSCc1ccc(Cl)cc1Cl)Nc1ccccc1C(=O)Nc1ccc(C(=O)O)cc1	-4	0	8	121
C=CCn1c(C)c(C(C)=O)c(N2CCN(C(c3ccccc3)c3ccccc3)CC2)nc1=S	-1	0	-4	98
O=c1cc(O)c2sc(Nc3ccc(F)c(Cl)c3)nc2[nH]1	-2	1	35*	104
COc1cc(C(C)=O)ccc1OCC(=O)OCCCOC(=O)COc1ccc(C(C)=O)cc1OC	0	-1	-3	92
CCOC(=O)c1nn(-c2ccc(F)cc2)c(=O)cc1OCC(=O)Nc1cccc(C)c1	-1	11*	-9	99
O=C1c2ccccc2C(=O)N1Cc1ccco1	-2	3	2	89
CC(=O)Oc1ccc(/C=N/NC(=O)c2ccc(N(C)S(=O)(=O)c3ccccc3)cc2)cc1	94*	1	3	101
Nc1ccccc1N=Cc1ccc(-c2cccc(Cl)c2)o1	96*	0	20	103
CCc1nnc(NS(=O)(=O)c2ccc(NC(=S)NC(=O)/C=C/c3ccc(C(C)C)cc3)cc2)s1	90*	·	·	97
CCCCC1=CC2=C(c3ccco3)C(=O)C(C)(OC(=O)c3ccc(OC)cc3)C(=O)C2=CN1CCCN(CC)CC (configuration not stated)	3	2	-3	98
[O-][n+]1ccccc1/C=C/c1ccccc1	-6	-1	0	97
Cc1ccc(/C=C2/C(=O)ON=C2c2ccccc2)o1	22	-3	39*	117
Cc1ccc(-c2csc(NS(=O)(=O)c3cccc(F)c3)n2)o1	-5	-3	71*	109
